TDP1 cell noCPT – qHTS for Inhibitors of human tyrosyl-DNA phosphodiesterase 1 (TDP1): qHTS in cells in absence of CPT; DT40 Tdp1-/- hTDP1 cells, no CPT, ATP luminescence, 48 h; Potency, µM (top dose mostly 46.2 µM), actives largely listed as inhibitors; 420,000 tested, 15% active; note: nearly all actives have a fitted effect of over 55% in size
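Camptothecin absent (DMSO only). Human TDP1-complemented DT40 knockout cells, 400 cells/well, 37 °C for minimum 48 hr; ATP measured via CellTiter-Glo, 30 min dark incubation, luminescence.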
HT1080 IDH1KD tx – toxicity to HT-1080 IDH1 knockdown cells (counter line). HT-1080 IDH1 knockdown viability, ATP luminescence, 48 h. Potency, µM (top dose mostly 46.1 µM), most hits filed as cytotoxic. 360,000 tested, 2% active
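CellTiter-Glo luminescence after 48 h compound exposure at 37 degrees C of IDH1-knockdown HT-1080 cells in 5% FBS RPMI. %Activity scaled between DMSO wells and cell-free media wells, with curves fitted and assigned curve classes.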
HT1080-NT tox – kills 2HG-producing HT-1080-NT fibrosarcoma cells; HT-1080-NT fibrosarcoma viability, CellTiter-Glo ATP luminescence, 48 h; Potency, µM (titrated, usually from 46.1 µM), most hits filed as cytotoxic; 360,000 tested, 1.6% active;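 note: NT is the 2HG producing partner of a matched IDH1 knockdown line; nearly all actives have a fitted effect of over 55% in size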
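Toxicity toward the 2HG-producing NT line was scored as %Activity, normalised to DMSO and no-cell wells, from CellTiter-Glo luminescence after 48 hours' treatment.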
IL1B secr inh – inhibitors of inflammasome signaling (IL-1 beta secretion); activity change, % at 57.5 µM; 360,000 tested, 4.7% active; THP-1 LPS/ATP IL-1B secretion, AlphaLISA, 16 h; hits give low values; AID 743279; in the data active = activity change below about -50%; inconclusive = mostly about -30% to -49%
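Secreted IL-1B measured by AlphaLISA bead assay after 16 h compound exposure of THP-1 cells; compounds (final up to 57.5 uM) added 1 h before LPS (250 ng/mL) and ATP (1.25 mM) stimulation; lower signal means less secretion.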
TDP1 cell CPT – DT40-hTDP1 cell growth loss with CPT. chicken DT40 Tdp1-/-;hTDP1 cells + 20 nM CPT, ATP luminescence, 48 h. Potency, µM (highest dose often 46.2 µM), hits mostly inhibitors. 420,000 tested, 12% active; note: nearly all actives have a fitted effect of over 55% in size
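Chicken DT40 Tdp1-/- cells stably complemented with human TDP1 were seeded at 400 cells/well in medium containing 20 nM camptothecin, exposed to pin-transferred compounds, and grown at 37 °C for at least 48 hr. Viability was read as ATP luminescence.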
Each line names hits and unclear results; the compound was inactive in the other large screens. Rows were chosen to be rich in hits. Some 19% of all compounds tested hit in one or more screens of this group. Unless noted, calls come from the whole dose curve; as a rule, active = well fitted curve in the direction sought with a large enough effect; inconclusive = small, poorly fitted or top-dose-only effect, or another doubt; inactive = no such curve, though single readings can be large; an effect the other way counts as inactive or inconclusive.

CC(C)(C)C(=O)Nc1cc2c3c(c1)CCC(=O)N3CCC2	none
O=C(Cn1nc(C(=O)O)c2ccccc2c1=O)NCc1ccco1	TDP1 cell noCPT inconclusive, TDP1 cell CPT 26µM
O=[N+]([O-])c1ccc(/C=C2\CCC(C3=CCCC3)=C2N2CCOCC2)cc1	TDP1 cell noCPT 16.4µM, IL1B secr inh inconclusive, TDP1 cell CPT inconclusive
COc1cc(/C=C2\SC(=S)N(Nc3ncc(C(F)(F)F)cc3Cl)C2=O)ccc1O	TDP1 cell noCPT inconclusive, IL1B secr inh inconclusive, TDP1 cell CPT 20.6µM
c1ccc(-c2nnc(SCc3nc4ccccc4[nH]3)n2Cc2ccco2)cc1	none
COc1ccc(N2C(c3ccsc3)=Cc3cc4c(cc3C2c2c[nH]c3ccccc23)OCO4)cc1 (centres undefined)	TDP1 cell noCPT 23.1µM, HT1080 IDH1KD tx inconclusive, HT1080-NT tox 20.6µM, TDP1 cell CPT inconclusive
Cc1ccc(S(=O)(=O)N2CCC(=O)N([C@H](COCc3cccc(C)c3)C(C)C)CC2)cc1	TDP1 cell noCPT inconclusive, TDP1 cell CPT inconclusive
COc1ccc2nc(NCc3ccccc3)[nH]c2c1	TDP1 cell noCPT 14.6µM, HT1080 IDH1KD tx inconclusive, HT1080-NT tox inconclusive, IL1B secr inh -101.6, TDP1 cell CPT inconclusive
Cc1ccn2c(NC3CCCCC3)c(C)nc2c1	HT1080 IDH1KD tx inconclusive, HT1080-NT tox inconclusive, TDP1 cell CPT inconclusive
COCCN(CCOC)c1nc(-c2ccccc2)nc2ccccc12	TDP1 cell noCPT inconclusive, IL1B secr inh inconclusive, TDP1 cell CPT inconclusive
CCCCC(=O)OC1=C(C(=O)c2ccccc2)N(CC)S(=O)(=O)c2ccccc21	TDP1 cell noCPT 7.3µM, TDP1 cell CPT 21µM (no result: HT1080 IDH1KD tx, HT1080-NT tox, IL1B secr inh)
Cn1c2ccc(F)cc2c2nnc(SCC(=O)Nc3cccc(O)c3)nc21	TDP1 cell noCPT inconclusive, HT1080 IDH1KD tx inconclusive, IL1B secr inh -71.0
Cc1ccc(Cl)cc1N1CCN(S(=O)(=O)c2c(C)[nH]c(C)c2C(=O)N2CCCCC2)CC1	TDP1 cell noCPT inconclusive, IL1B secr inh inconclusive, TDP1 cell CPT 16.4µM
Cc1ccc(OCc2cc(C(=O)NCCc3cccnc3)no2)cc1C	TDP1 cell noCPT inconclusive, HT1080 IDH1KD tx inconclusive, HT1080-NT tox inconclusive, TDP1 cell CPT inconclusive
CC(NC(=O)CNC(=O)c1ccco1)c1ccccc1 (centres undefined)	none
C[C@@H]1CC=C[C@@H]2[C@H]1C(=O)N(Cc1ccccc1)[C@H]2c1cccc(Br)c1	TDP1 cell noCPT inconclusive, TDP1 cell CPT inconclusive
O=C1C2C(c3ccccc3)CC=CC2[C@H](c2cccc([N+](=O)[O-])c2)N1Cc1ccccc1 (some centres undefined)	TDP1 cell noCPT inconclusive, TDP1 cell CPT 16µM
Cc1ccc(C2=CC(c3ccc(Cl)cc3)n3nc(-c4ccc(C)cc4)nc3N2)cc1 (centres undefined)	TDP1 cell noCPT inconclusive, TDP1 cell CPT 33µM (no result: HT1080 IDH1KD tx, HT1080-NT tox, IL1B secr inh)
CN(C)S(=O)(=O)c1cccc(NC(=S)Nc2ccc(Cl)cc2Cl)c1	TDP1 cell noCPT 16.4µM, TDP1 cell CPT inconclusive
COc1ccc(NC(=O)C(c2ccc(C(F)(F)F)cc2)n2c(=O)c(-c3cc4ccccc4[nH]3)nc3ccccc32)cc1 (centres undefined)	TDP1 cell noCPT inconclusive, HT1080 IDH1KD tx inconclusive, HT1080-NT tox inconclusive, TDP1 cell CPT 18µM
O=C(NC(=S)NCC1CCCO1)c1ccc(Br)o1 (centres undefined)	none
COc1ccccc1Cn1c(=S)[nH]c2cc(C(=O)NCC3CCCO3)ccc2c1=O (centres undefined)	TDP1 cell noCPT inconclusive, TDP1 cell CPT inconclusive
Cc1ccccc1OCC(=O)Nc1nnc(S(=O)(=O)N(C)c2ccccc2)s1	none (no result: HT1080 IDH1KD tx, HT1080-NT tox, IL1B secr inh)
O=C(COc1ccc(Cl)cc1)Nc1ccc(N2CCN(C(=O)c3ccco3)CC2)cc1	TDP1 cell noCPT 13µM, HT1080-NT tox inconclusive, IL1B secr inh inconclusive, TDP1 cell CPT 10.3µM
CCCCC[C@H](C)N1C[C@H](COCc2ccccc2)Oc2cc(N3CCC[C@H]3CO)ccc2S1(=O)=O	TDP1 cell noCPT 21µM, HT1080 IDH1KD tx inconclusive, HT1080-NT tox inconclusive, IL1B secr inh -55, TDP1 cell CPT inconclusive
NC(=O)c1ccsc1NC(=O)COC(=O)c1c(F)cccc1Cl	TDP1 cell noCPT 8.2µM, TDP1 cell CPT inconclusive
COc1ccc(C2CC2/C(=N/O)c2ccccn2)cc1 (centres undefined)	TDP1 cell noCPT inconclusive, TDP1 cell CPT 13µM
Cc1ccc2nc(NCc3ccccc3)c(C#N)cc2c1	none
